Measurements: PubChem BioAssay (NCATS)
Inconclusive results are not listed. The source made the active and inactive calls. Calls follow the shape of the dose curve; as a rule, active = well fitted curve in the direction sought with a large enough effect; inconclusive = small, poorly fitted or top-dose-only effect, or another doubt; inactive = no such curve, though single readings can be large; an effect the other way counts as inactive or inconclusive.

Assays:
[1] = target: Rap guanine nucleotide exchange factor 3 (Homo sapiens) (UniProt O95398); assay: Confirmatory qHTS for antagonist of cAMP-regulated guanine nucleotide exchange factor 3 (EPAC1) (AID 1645880);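 also: plate controls were DMSO only for no effect and full effect of the ATA control for full effect; nearly all actives have a fitted effect of over 55% in size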
Procedure, shortened: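 Nucleotide exchange uses 100 nM EPAC1, 250 nM RAP1B-BODIPY-GDP and 50 uM GDP, with compounds in a concentration-titration series. After 5 min at room temperature, fluorescence (480 nm ex/540 nm em) is read every 5 min for 30 min. Data are normalized to control ATA and DMSO.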

[2] = target: Rap guanine nucleotide exchange factor 4 (Homo sapiens) (UniProt Q8WZA2); assay: Confirmatory qHTS for agonist of cAMP-regulated guanine nucleotide exchange factor 4 (EPAC2) (AID 1645884);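 also: nucleotide exchange releases bodipy-GDP from Rap1 and this lowers its fluorescence; % is scaled to controls: 0 for no effect and ±100 for the full control effect; nearly all actives have a fitted effect of over 65% in size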
[3] = target: Rap guanine nucleotide exchange factor 4 (Homo sapiens) (UniProt Q8WZA2); assay: Confirmatory qHTS for antagonist of cAMP-regulated guanine nucleotide exchange factor 4 (EPAC2) (AID 1645885); also: % is scaled to controls: 0 for no effect and ±100 for the full control effect; nearly all actives have a fitted effect of over 25% in size
[4] = target: Rap guanine nucleotide exchange factor 3 (Homo sapiens) (UniProt O95398); assay: Counterscreen qHTS for antagonist of cAMP-regulated guanine nucleotide exchange factor 3 (EPAC1) (AID 1645888);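 also: fluorescence loss as bound BODIPY-GDP is released from Rap1B; % of control where 0% means no effect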
Procedure, shortened: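 Rap1B-BODIPY-GDP 250 nM + GDP 50 uM; cpds 7-pt, final 9.74 nM–152 uM (activator mode) or from 7.32 nM upwards (inhibitor mode); RT; FI 480/540 nm at 5 and 30 min, then ± cAMP, reread.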

[5] = target: Rap guanine nucleotide exchange factor 3 (Homo sapiens) (UniProt O95398); assay: Confirmatory qHTS for agonist of cAMP-regulated guanine nucleotide exchange factor 3 (EPAC1) (AID 1645881);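 also: EPAC1 catalysed release of BODIPY-GDP from Rap1B seen as fluorescence loss; 100% = effect of cAMP agonist control; nearly all actives have a fitted effect of over 75% in size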
[6] = target: Cytochrome P450 3A4 (Homo sapiens) (UniProt P08684); assay: qHTS Assay for Inhibitors and Substrates of Cytochrome P450 3A4 (AID 884); also: potency is read from the fitted curve at half-maximal effect; nearly all actives have a fitted effect of over 50% in size
Procedure, shortened: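 20 nM human CYP3A4 with 25 uM Luciferin-PPXE (at KM) in 200 mM KPO4, preincubated 10 min with compound; NADPH regeneration started a 60 min RT reaction. Luciferin detected by luminescence, normalized to 57 uM ketoconazole as full inhibition.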

[7] = target: Cytochrome P450 3A4 (Homo sapiens) (UniProt P08684); assay: qHTS Assay for Activators of Cytochrome P450 3A4 (AID 885); also: nearly all actives have a fitted effect of over 65% in size
Procedure, shortened: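 Steps: enzyme/substrate mix dispensed; compound added, 10 min RT; NADPH regeneration solution added, 60 min RT; luciferin detection buffer stops reaction; 20 min later luminescence measured.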

[8] = Confirmation and Secondary Assay for Modulators of Hemoglobin Beta Chain Splicing at IVS2 654 locus (AID 910);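 also: HeLa cells stably carrying EGFP split by mutant beta-globin IVS2-654 intron; per-well total GFP intensity by laser scanning cytometry after 2-day treatment; % of control where 0% means no effect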
Procedure, shortened: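 Readout: per-well total peak green fluorescence (488 nm ex, 500–520 nm em) from objects 5–250 µm, reflecting correct splicing of an EGFP-654 reporter. Compounds were applied for 2 days at 37 °C to overnight-plated HeLa EGFP-654 cells; controls were DMSO and 500 nM IVS2-654 PNA.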

[9] = Confirmation and Secondary Assay for Modulators of Hemoglobin Beta Chain Splicing at IVS2 705 locus (AID 930);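 also: HeLa cells stably expressing the EGFP-705 splicing reporter; GFP fluorescence per well restored by corrected splicing of the IVS2-705 intron in EGFP; series mostly up to about 46 µM; % of control where 0% means no effect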
Procedure, shortened: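 Secondary splice-site specificity test uses HeLa expressing CMV-driven EGFP interrupted by IVS2-705; cells were treated 2 days at 37C with 500 nM antisense PNA as positive control.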

Rap guanine nucleotide exchange factor 4 (Homo sapiens), sequence (Q8WZA2 whole entry, looked up): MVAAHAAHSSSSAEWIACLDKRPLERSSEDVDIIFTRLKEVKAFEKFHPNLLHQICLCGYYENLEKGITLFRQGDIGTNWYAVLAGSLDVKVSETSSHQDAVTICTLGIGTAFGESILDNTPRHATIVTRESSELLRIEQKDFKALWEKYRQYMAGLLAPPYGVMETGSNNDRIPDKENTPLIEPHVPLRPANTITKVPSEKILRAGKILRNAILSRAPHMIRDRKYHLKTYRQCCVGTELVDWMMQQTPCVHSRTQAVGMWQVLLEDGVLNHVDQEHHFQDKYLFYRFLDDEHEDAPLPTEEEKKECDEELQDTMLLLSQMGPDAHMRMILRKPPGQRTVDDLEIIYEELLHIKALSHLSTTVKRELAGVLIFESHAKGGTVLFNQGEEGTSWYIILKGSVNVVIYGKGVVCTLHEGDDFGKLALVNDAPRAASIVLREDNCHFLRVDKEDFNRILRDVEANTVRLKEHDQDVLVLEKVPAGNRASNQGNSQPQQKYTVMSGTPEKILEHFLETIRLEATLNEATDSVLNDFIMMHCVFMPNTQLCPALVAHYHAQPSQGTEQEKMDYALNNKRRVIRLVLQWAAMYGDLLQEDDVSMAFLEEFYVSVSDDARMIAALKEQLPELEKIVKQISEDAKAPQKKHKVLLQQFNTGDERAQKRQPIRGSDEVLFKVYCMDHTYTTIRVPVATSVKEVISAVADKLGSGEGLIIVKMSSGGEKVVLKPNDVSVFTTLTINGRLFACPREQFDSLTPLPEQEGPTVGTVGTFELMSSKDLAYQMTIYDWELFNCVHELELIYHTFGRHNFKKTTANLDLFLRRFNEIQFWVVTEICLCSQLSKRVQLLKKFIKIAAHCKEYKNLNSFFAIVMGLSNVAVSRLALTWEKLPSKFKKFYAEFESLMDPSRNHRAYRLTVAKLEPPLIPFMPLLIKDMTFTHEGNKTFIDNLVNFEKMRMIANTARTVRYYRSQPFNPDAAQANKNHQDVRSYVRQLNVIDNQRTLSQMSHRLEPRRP
Rap guanine nucleotide exchange factor 3 (Homo sapiens), sequence (O95398 whole entry, looked up): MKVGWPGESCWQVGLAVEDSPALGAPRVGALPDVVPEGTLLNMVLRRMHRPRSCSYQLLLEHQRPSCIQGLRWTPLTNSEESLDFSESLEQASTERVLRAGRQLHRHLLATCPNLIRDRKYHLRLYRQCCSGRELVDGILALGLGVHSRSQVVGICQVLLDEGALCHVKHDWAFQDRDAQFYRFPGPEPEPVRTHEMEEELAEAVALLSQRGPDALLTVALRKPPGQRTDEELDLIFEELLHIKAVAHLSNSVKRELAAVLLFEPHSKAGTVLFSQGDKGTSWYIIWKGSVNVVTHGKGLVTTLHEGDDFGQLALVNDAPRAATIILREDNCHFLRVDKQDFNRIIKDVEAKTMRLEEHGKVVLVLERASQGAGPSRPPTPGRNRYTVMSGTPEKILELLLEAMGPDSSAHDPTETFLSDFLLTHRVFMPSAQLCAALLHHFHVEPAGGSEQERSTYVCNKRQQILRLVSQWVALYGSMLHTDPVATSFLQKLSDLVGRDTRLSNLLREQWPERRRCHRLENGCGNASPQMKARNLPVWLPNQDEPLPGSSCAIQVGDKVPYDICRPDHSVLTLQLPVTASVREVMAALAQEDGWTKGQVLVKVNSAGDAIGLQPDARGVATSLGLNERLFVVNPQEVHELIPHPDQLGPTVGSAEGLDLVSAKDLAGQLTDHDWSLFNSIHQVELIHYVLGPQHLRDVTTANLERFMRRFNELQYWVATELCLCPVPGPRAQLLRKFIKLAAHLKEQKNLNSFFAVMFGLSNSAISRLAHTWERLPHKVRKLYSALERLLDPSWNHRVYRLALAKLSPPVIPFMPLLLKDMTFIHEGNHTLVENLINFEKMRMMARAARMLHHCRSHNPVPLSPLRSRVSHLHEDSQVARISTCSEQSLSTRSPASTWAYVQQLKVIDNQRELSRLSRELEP
Cytochrome P450 3A4 (Homo sapiens), sequence (P08684 whole entry, looked up): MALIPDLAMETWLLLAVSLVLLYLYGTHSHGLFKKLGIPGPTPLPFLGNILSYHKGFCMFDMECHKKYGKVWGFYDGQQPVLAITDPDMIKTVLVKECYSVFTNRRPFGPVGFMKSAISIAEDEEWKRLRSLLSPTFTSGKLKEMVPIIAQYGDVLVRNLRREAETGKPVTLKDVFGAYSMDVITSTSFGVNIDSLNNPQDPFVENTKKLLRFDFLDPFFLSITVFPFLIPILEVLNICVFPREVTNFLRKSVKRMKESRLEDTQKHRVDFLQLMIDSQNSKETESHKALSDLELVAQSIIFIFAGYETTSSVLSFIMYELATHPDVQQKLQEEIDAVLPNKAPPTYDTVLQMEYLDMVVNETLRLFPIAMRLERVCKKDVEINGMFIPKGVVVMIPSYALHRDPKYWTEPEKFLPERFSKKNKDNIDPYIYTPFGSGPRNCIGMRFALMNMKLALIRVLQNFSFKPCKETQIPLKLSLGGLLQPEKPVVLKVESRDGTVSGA

CC(C)N1C(=O)/C(=C/C=C/c2ccco2)C(=O)N(Cc2ccco2)C1=O
inactive: Potency [1] | activation [2] 13% [at 17.1 µM, percent relative to cAMP agonist control] | activity change, negative = inhibition [3] 22.6% [at 12.7 µM] | activity change, negative = inhibition [4] 52.4% [at 30.8 µM]

COC(=O)C1C2c3ccccc3C(c3ccccc32)C1(C)C(=O)OC (stereo not given)
inactive: Potency [1] | Potency [5] | activation [2] 9.42% [at 17.1 µM, percent relative to cAMP agonist control] | activity change, negative = inhibition [4] 4.93% [at 30.8 µM]

CCCCCC1C(=O)O[C@H](C)[C@@H](NC(=O)c2cccc(NC=O)c2O)C(=O)OC(C)C1OC(=O)CC(C)C (stereo not given in full)
active: Potency [6] 7.94 µM
inactive: Potency [7] | Potency [8] | Potency [9] | Potency [1] | Potency [5] | Potency [2]
